We go through 17 compounds from PubChem BioAssay.

The subject of test [1] is Human papillomavirus type 1a protein E7 (residues 44-93). Kind of test: small molecules binding HPV E7 44-93 – biochemical, small-molecule microarray, residues 44-93, 635 nm fluorescence, primary screen (AID 1108).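 Note: E7 fragment applied at 1 µg/mL in TBST for 1 h at 4 C; score combines spot fluorescence with its signal to noise ratio.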 Conditions: fluorescence 635 nm, higher = more signal.
A short description of test [2]: hepatitis C replication reporter changes, two-sided – Huh7 cells, luciferase reporter, HCV replication inhibitor project, primary screen (AID 1109).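 Note: huh7 hepatoma cells harbouring a luciferase neomycin HCV replicon reporter; luciferase luminescence as measure of HCV replicon replication; test concentration not given here.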 Particulars: Huh7 HCV replicon luciferase reporter, 48 h; higher = more signal. Background: A reporter such as luciferase makes a cellular process visible.
Test [3] concerns the target Left-right determination factor 2 (Homo sapiens) (UniProt O00292). In words: small molecules binding LEFTY2 protein – biochemical, small-molecule microarray, 635 nm fluorescence scan, primary screen (AID 1110). Particulars: higher = more signal.
Test [4] addresses Calmodulin-1 (Homo sapiens) (UniProt P0DP23). In words: small molecules binding calmodulin-1 with EGTA – biochemical, small-molecule microarray, Cy5-labelled CALM1, profiling panel (AID 1111).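 Note: labelled calmodulin applied in Tris saline Tween buffer holding calcium plus EGTA and DTT.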 Particulars: Cy5-CALM1 binding fluorescence, higher = more signal.
The target is the same in test [5]. In words: small molecules binding Ca-loaded calmodulin-1 – biochemical, small-molecule microarray, Cy5-labelled CALM1, plus calcium, artefact control for SMM control-protein annotation, profiling panel (AID 1112).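 Note: score merges spot fluorescence with signal to noise from triplicate slides.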 Particulars: Cy5-CALM1 binding fluorescence, higher = more signal.
Test [6] in a line: probe aWnt5a binding to arrayed compounds – biochemical, biotinylated probe, 635/667 nm fluorescence, primary screen (AID 1113).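 Note: score merges 667 nm fluorescence intensity with signal-to-noise per printed feature.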 Conditions: small-molecule microarray, higher = more signal.
A short description of test [7]: probe aShh binding to arrayed compounds – biochemical, biotinylated probe, 635/667 nm fluorescence, primary screen (AID 1114).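 Note: probe is biotin-labelled aShh protein from a stem cell growth factor screen; measures binding of labelled protein to compounds printed on the slide; score merges feature fluorescence at 667 nm with signal-to-noise.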 Conditions: small-molecule microarray, higher = more signal.
A short description of test [8]: probe aNog binding to arrayed compounds – biochemical, biotinylated probe, 635/667 nm fluorescence, primary screen (AID 1115).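 Note: probe is biotinylated aNog protein used at 0.15 µg/mL for 1 h at 4 C; z-score combines 667 nm fluorescence of each spot with its signal to noise.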 Conditions: small-molecule microarray, higher = more signal.
The target in test [9] is Torsin-1A-interacting protein 1 (Homo sapiens) (UniProt Q5JTV8). Kind of test: compound microarray binding of lysate hLAP1 – cell lysate, small-molecule microarray, COS7 lysate, 635/667 nm fluorescence, primary screen (AID 1116). Particulars: 635 nm fluorescence, higher = more signal.
Test [10] concerns the target Alpha-bungarotoxin (Bungarus multicinctus) (UniProt P60615). In words: compounds binding labelled alpha-BTX control protein – biochemical, small-molecule microarray, Alexa647 label, 635/667 nm fluorescence, artefact control for SMM control protein annotation, profiling panel (AID 1117). Particulars: alpha-BTX-A647 binding fluorescence, higher = more signal.

Torsin-1A-interacting protein 1 (Homo sapiens), sequence (Q5JTV8 whole entry, looked up): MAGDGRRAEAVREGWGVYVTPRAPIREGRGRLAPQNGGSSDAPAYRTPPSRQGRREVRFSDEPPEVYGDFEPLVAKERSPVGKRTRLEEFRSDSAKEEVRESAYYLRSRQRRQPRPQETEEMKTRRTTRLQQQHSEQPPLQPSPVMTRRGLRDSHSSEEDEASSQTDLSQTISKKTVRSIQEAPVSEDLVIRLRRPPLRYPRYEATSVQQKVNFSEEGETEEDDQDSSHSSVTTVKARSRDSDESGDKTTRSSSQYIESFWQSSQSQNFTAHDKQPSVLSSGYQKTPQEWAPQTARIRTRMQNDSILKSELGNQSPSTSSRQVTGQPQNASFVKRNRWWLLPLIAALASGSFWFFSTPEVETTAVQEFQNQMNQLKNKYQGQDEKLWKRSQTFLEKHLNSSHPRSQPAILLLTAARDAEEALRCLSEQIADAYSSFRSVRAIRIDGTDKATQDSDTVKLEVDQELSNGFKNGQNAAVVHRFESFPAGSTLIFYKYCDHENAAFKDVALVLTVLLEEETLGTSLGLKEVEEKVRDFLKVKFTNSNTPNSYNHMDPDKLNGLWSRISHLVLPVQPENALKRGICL
Alpha-bungarotoxin (Bungarus multicinctus), sequence (P60615 whole entry, looked up): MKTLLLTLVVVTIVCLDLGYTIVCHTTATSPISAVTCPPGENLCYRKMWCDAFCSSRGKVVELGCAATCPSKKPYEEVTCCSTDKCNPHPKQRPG
Left-right determination factor 2 (Homo sapiens), sequence (O00292 whole entry, looked up): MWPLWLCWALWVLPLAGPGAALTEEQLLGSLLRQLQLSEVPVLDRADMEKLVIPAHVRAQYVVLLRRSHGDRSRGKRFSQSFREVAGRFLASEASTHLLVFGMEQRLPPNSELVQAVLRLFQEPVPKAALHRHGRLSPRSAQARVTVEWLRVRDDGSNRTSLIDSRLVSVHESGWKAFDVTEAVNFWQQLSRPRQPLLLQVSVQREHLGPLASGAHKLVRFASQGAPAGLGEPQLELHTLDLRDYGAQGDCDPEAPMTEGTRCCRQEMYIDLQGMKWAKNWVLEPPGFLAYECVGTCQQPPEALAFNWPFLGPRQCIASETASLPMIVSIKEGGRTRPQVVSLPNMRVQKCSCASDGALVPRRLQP

Turning to `CS(=O)(=O)CCOC(=O)C1=CC(CCCO)=CC(c2ccc(CN3CCCC3)cc2)N(Cc2sc3ccccc3c2Cl)C=C1C(=O)OCCS(C)(=O)=O` (stereo not given), the composite z-score in [1] is 0.611; in test [3], 1.12; in test [4] it was 2.26; in test [5] it was 0.91; in test [6], -0.0297; in [7], 0.318. The composite z-score in [8] amounted to 1.49; in test [9], 2.83; in test [10], 2.86. In test [2], the z-score is -2.64.
Take `C=CCNC(=O)[C@@H]1[C@H]2C(=O)O[C@H](c3ccccc3)[C@H](c3ccccc3)N2[C@H](c2ccc(OCCO)cc2)[C@@]12C(=O)N(C(=O)OCCOC)c1ccc(C#Cc3ccc(OC)cc3)cc12`: the composite z-score in test [1] is 1.01; in test [3] it was 0.399; in [4], 1.6; in test [5] it was 0.169; in test [6], -0.27; in [7] it was -0.291. Further, the composite z-score is -0.272 in test [8], 0.229 in [9] and 1.22 in test [10]. Moreover, the z-score in test [2] is -1.14.
Take `COc1cc2c(cc1O)C(C1CC1)N(C)CC2` (stereo not given): the composite z-score in test [1] is -1.01; in test [3], -0.893; in test [4], -1.01; in [5], -0.193; in test [6], -0.0101; in test [7], -0.24. Further, the composite z-score was -0.139 in test [8], -0.431 in test [9] and -1.72 in test [10]. The z-score in [2] was -0.817.
For `CCOC(=O)C1=CC[C@@H](c2ccccc2F)N(S(=O)(=O)c2ccc(C)cc2)[C@H]1c1ccccc1`, the composite z-score in test [1] is 1.34; in test [3], 0.364; in test [4], 0.509; in test [5], -0.355; in [6] it was -0.0924; in [7], -0.0866. The composite z-score in test [8] is -0.473; in test [9] it was 0.292; in test [10], 0.42. For the same compound, the z-score in test [2] was -1.43.
Turning to `CO[C@H]1O[C@H](CO)[C@@H](OC(=O)Nc2ccc3c(c2)OCO3)[C@H](OC(=O)Nc2ccc3c(c2)OCO3)[C@@H]1OC(=O)Nc1ccc2c(c1)OCO2`, the composite z-score is 1.49 in test [1]; 0.472 in test [3]; 1.88 in test [4]; -0.745 in test [5]; 0.0618 in test [6]; 0.313 in test [7]. Besides, the results for the composite z-score in [8], in test [9] and in test [10] were 0.909, 1.25 and 1.7, respectively. In test [2], this compound came in with a z-score of 0.158.
On to `O=C1OCCC=C[C@H]2OC34C=CCN(Cn5nnc6ccccc65)C(=O)[C@H]3N(CCCO)C(=O)[C@@H]4C12` (stereo not given in full), for which the composite z-score is -0.69 in test [1]; -1.02 in [3]; -0.5 in test [4]; -0.0354 in test [5]; -0.112 in [6]; -0.388 in [7]. For the same compound, the composite z-score was -0.527 in test [8], 0.879 in test [9] and 0.204 in test [10]. Further, the z-score in test [2] is -0.642.
Turning to `CCOC(=O)C=Cc1cccc(C)c1O`, the composite z-score is -0.377 in test [1]; 0.111 in test [3]; -0.122 in test [4]; -0.335 in [5]; -0.1 in [6]; -0.0769 in test [7]. Also, the composite z-score in test [8] is -0.288; in test [9], 0.0897; in test [10], 0.11. The compound also displayed a z-score in test [2] of 0.717.
For `COC(=O)[C@@]1(Cc2ccc(F)cc2)[C@H]2c3cc(C(=O)N(C)C)n(Cc4ccc(OC(F)(F)F)cc4)c3C[C@H]2CN1C(=O)c1ccccc1`, the composite z-score in test [1] is 0.841; in test [3], 0.242; in test [4], 0.11; in test [5], -0.191; in [6] it was -0.0758; in [7], 0.442. For the same compound, the composite z-score in test [8] was 0.0924; in test [9], -0.147; in test [10], 0.414. For the same compound, in test [2], the z-score was found to be 0.167.
As to `[N-]=[N+]=Nc1ccccc1[C@@H]1OC(c2ccc(OCCCO)cc2)=N[C@]1(Cc1ccccc1)C(=O)O`, the composite z-score in test [1] is 1.4; in test [3], -0.529; in test [4], 1.57; in test [5], 0.886; in test [6] it was 0.0391; in test [7] it was 0.0659. The composite z-score in test [8] came out at 0.135; in test [9], 1.35; in test [10], 1.7. Besides, in [2], the z-score is 0.848.
With `O[C@@H](Cc1ccccc1)[C@@H](/C=C/C1CC1)N(CC#Cc1ccccc1)Cc1ccccc1Br`, the composite z-score was -0.0988 in test [1]; -0.804 in test [3]; -0.582 in test [4]; 0.282 in test [5]; -0.203 in [6]; -0.0769 in [7]. For the same compound, the composite z-score in test [8] was -0.224; in test [9] it was -0.183; in test [10], -0.288. This compound also gave a z-score in test [2] of -2.71.
In the case of `C#Cc1cc2ccccc2oc1=O`, the composite z-score is -0.455 in [1]; -2.19 in test [3]; -1.07 in [4]; -0.451 in test [5]; -0.187 in test [6]; 0.541 in test [7]. In addition, the composite z-score in [8] is -0.396; in [9], -0.402; in test [10] it was -1.65. The z-score in test [2] is -3.88.
On to `COC(=O)[C@@]1(Cc2ccc(OC)cc2)[C@H]2c3cc(C(=O)N4CCCC4)n(CCc4c[nH]c5ccc(O)cc45)c3C[C@H]2CN1C(=O)c1ccccc1`, for which the composite z-score in [1] turned out to be 1.39; in test [3] it was 0.148; in [4], 0.797; in [5], 0.202; in [6] it was 0.14; in test [7] it was 0.315. Also, the composite z-score came to 0.863 in test [8], 1.4 in test [9] and 0.485 in test [10]. In [2], this compound returned a z-score of -1.51.
Consider `COCC(=C=CC[C@H](O)c1ccccc1OCCO)C[C@H](O)c1ccccn1`, for which the composite z-score is -0.0881 in test [1]; 0.155 in test [3]; -0.0135 in test [4]; -0.411 in test [5]; -0.18 in test [6]; -0.214 in test [7]. In addition, the composite z-score in test [8] was -0.173; in [9] it was -0.191; in test [10], -0.0928. This compound also showed a z-score in test [2] of -0.267.
Regarding `Cc1ccc(S[C@]2(C(=O)NCc3ccccc3)CC(=O)N(C3CCCCC3)[C@@H]2c2ccc(CO)cc2I)cc1`, the composite z-score in [1] is 1.23; in test [3], -0.364; in test [4], 0.699; in test [5], -0.267; in [6], 0.205; in test [7] it was -0.0324. The composite z-score in test [8] is -0.18; in test [9], 0.759; in [10] it was 0.604. For the same compound, the z-score in [2] is -2.75.
With `Cc1ccc(S[C@]2(C(=O)NCCN3CCOCC3)CC(=O)N(Cc3ccccc3Cl)[C@@H]2c2ccc(CO)cc2I)cc1`, the composite z-score in [1] was 0.772; in [3], -1.45; in [4], 0.0002; in test [5], 0.154; in [6], 0.522; in test [7], 0.464. The composite z-score in [8] is 2.2; in [9] it was 2.35; in [10], -0.903. Also, in test [2], the z-score is -1.25.
In the case of `Cc1ccc(S[C@]2(C(=O)NCC(F)(F)F)CC(=O)N(Cc3cc(C(F)(F)F)cc(C(F)(F)F)c3)[C@@H]2c2ccc(CO)cc2I)cc1`, the composite z-score in [1] was -0.886; in test [3], -0.868; in test [4], -0.364; in test [5] it was 0.0808; in test [6], -0.231; in test [7] it was -0.0035. The composite z-score in test [8] is -0.426; in test [9], -0.152; in test [10], -0.379. The z-score in test [2] is -0.964.
Consider `C=C[C@H](C)[C@H](OC(=O)Nc1ccc(SC)cc1)c1ccc(OCCO)cc1`, for which the composite z-score in test [1] is 0.248; in test [3], -0.0482; in test [4], 0.272; in test [5] it was -0.037; in test [6] it was -0.183; in [7], 0.142. In addition, the composite z-score worked out at 0.576 in test [8], 1.6 in [9] and 1.58 in test [10]. For the same compound, in test [2], the z-score was -1.19.
